11 molecules from PubChem BioAssay (Tox21) can be followed below.

Records with an inconclusive call do not appear. Unmarked numbers belong to inactive results. Activity calls are given as the source filed them. Unless noted, calls come from the whole dose curve; as a rule, active = well fitted curve in the direction sought with a large enough effect in the repeat runs; inconclusive = weak or mixed curves; inactive = no such curve, though single readings can be large; an effect the other way counts as inactive or inconclusive.

Test [1] in a line: qHTS assay to identify small molecule agonists of the vitamin D receptor (VDR) signaling pathway - cell viability counter screen (AID 743224). Note: nearly all actives have a fitted effect of over 50% in size. Note: potency is the fitted concentration of half-maximal effect. The procedure, abridged: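 Here cell health was gauged by luminescent ATP detection (CellTiter-Glo, 30 min RT) in VDR-bla cells that had been incubated with test compounds for 16 h at 37C and 5% CO2.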
Background: qHTS replaces the single test concentration by a dilution series.

The nature of test [2]: qHTS assay to identify small molecule agonists of the NFkB signaling pathway (AID 1159509; active = well fitted curve in the direction sought with a large enough effect in the signal ratio in the repeat runs, not every such curve was filed as active; the % refers to the signal ratio; note: potency is the fitted concentration of half-maximal effect). The procedure, abridged:
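NFkB-bla ME-180 cells with a beta-lactamase reporter under an NF-kB response element were plated overnight, treated with compounds in DMSO for 5 hr at 37 C, then loaded with FRET substrate for 1.5 hr at room temperature.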

Test [3] is described as follows: qHTS assay to identify small molecule agonists of the NFkB signaling pathway - cell viability counter screen (AID 1159515; calls by dose curve; note: nearly all actives have a fitted effect of over 55% in size). In short, it runs like this:
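5 hr compound treatment of NFkB-bla ME-180 cells (2,000/well, seeded overnight beforehand), followed by reporter substrate for 1.5 hr. CellTiter-Glo added afterward; luminescence after 30 min RT.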

A short description of test [4]: qHTS assay to identify small molecule agonists of the endoplasmic reticulum stress response signaling pathway - cell viability counter screen (AID 1159517; calls by dose curve; note: nearly all actives have a fitted effect of over 50% in size; note: potency is the fitted concentration of half-maximal effect). In short, it runs like this: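 Counter-screen wells were identical to the reporter wells. Cells were plated at 1,500 per well and dosed for 5 hr, then read for luminescence 30 min after CellTiter-Glo addition.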

Test [5] in a line: qHTS assay to identify small molecule antagonists of the retinoid-related orphan receptor gamma (ROR-gamma) signaling pathway - cell viability counter screen (AID 1159520). Note: nearly all actives have a fitted effect of over 50% in size. Note: potency is the fitted concentration of half-maximal effect. The procedure, abridged: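 Tet-on ROR gamma CHO cells were given compounds for 2 hr, then doxycycline hyclate at 1 uM final, and incubated 16 hr at 37 C. Viability was measured as ATP content by CellTiter-Glo luminescence.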

The nature of test [6]: qHTS assay to identify small molecule agonists of the AP-1 signaling pathway - cell viability counter screen (AID 1159525; calls by dose curve; note: nearly all actives have a fitted effect of over 55% in size). In short, it runs like this: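 AP-1-bla ME-180 cells in Opti-MEM with 0.5% dialyzed FBS, compound exposure 5 h at 37 C in 15-point titration. Viability read in the same wells as ATP content by CellTiter-Glo luminescence, normalised to tetra-n-octylammonium bromide and DMSO controls.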

Test [7] deals with Retinoic acid receptor RXR-alpha (Homo sapiens) (UniProt P19793). Kind of test: qHTS assay to identify small molecule agonists of the RXR signaling pathway (AID 1159527; calls by dose curve; note: nearly all actives have a fitted effect of over 35% in size; note: potency is the fitted concentration of half-maximal effect). In short, it runs like this:
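Read-out: beta-lactamase FRET ratio (405 nm excitation, 460 and 530 nm emission) after 2 hr substrate loading at room temperature. Cells were RXR-alpha-UAS-bla HEK 293T treated with compounds for 16 hr in 2% charcoal-stripped FBS medium.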

The nature of test [8]: qHTS assay to identify small molecule agonists of the RXR signaling pathway - cell viability counter screen (AID 1159529). Note: nearly all actives have a fitted effect of over 50% in size. Note: potency is the fitted concentration of half-maximal effect. The procedure, abridged:
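HEK 293T RXRa-bla cells, 2% CS-FBS; 5 h settle; cpd 16 h 37 C, 5% CO2; CellTiter-Glo 30 min RT, luminescence. Tetraoctyl ammonium bromide as positive control.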

Test [9] in a line: qHTS assay to identify small molecule antagonists of the retinoid acid receptor (RAR) signaling pathway - cell viability counter screen (AID 1159551). Note: nearly all actives have a fitted effect of over 35% in size. The procedure, abridged:
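Seed C3RL4 cells; next day add compound, then retinol to 1 uM final; incubate 6 h at 37 C; add CellTiter-Glo; read luminescence after 30 min at RT.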

Test [10] in a line: qHTS assay to identify small molecule antagonists of the vitamin D receptor (VDR) signaling pathway - cell viability counter screen (AID 743225). Note: nearly all actives have a fitted effect of over 50% in size. Note: potency is the fitted concentration of half-maximal effect. In short, it runs like this: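 Read-out: CellTiter-Glo luminescence measured 30 min after reagent addition at room temperature. Cells were VDR-bla HEK 293T exposed 16 h at 37C, 5% CO2, to compound with 3 nM final calcitriol agonist.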

Test [11] can be described thus: qHTS assay to identify small molecule agonists of the AP-1 signaling pathway (AID 1159526; calls by dose curve).
Test [12] concerns the target Nuclear receptor ROR-gamma (Homo sapiens) (UniProt P51449). Kind of test: qHTS assay to identify small molecule antagonists of the retinoid-related orphan receptor gamma (ROR-gamma) signaling pathway (AID 1159521; note: nearly all actives have a fitted effect of over 50% in size; note: potency is the fitted concentration of half-maximal effect). In short, it runs like this:
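CHO Tet-on RORγ, RORE-luc reporter. Cpd 2 h pre-incubation, then dox hyclate 1 uM final, 16 h, 37 C/5% CO2. ONE-Glo luminescence; decrease = antagonist.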

Test [13] is described as follows: qHTS assay to identify small molecule antagonists of the retinoic acid receptor (RAR) signaling pathway (AID 1159552; note: nearly all actives have a fitted effect of over 50% in size; note: potency is the fitted concentration of half-maximal effect). In short, it runs like this: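 Cells of the C3RL4 line were seeded, incubated overnight, then dosed with compounds in DMSO followed immediately by retinol (1 uM final). Six hours later luciferase detection reagent went in; signal was measured after 30 min at RT.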

Test [14] can be described thus: qHTS assay to identify small molecule agonists of the retinoic acid receptor (RAR) signaling pathway (AID 1159553). Note: potency is the fitted concentration of half-maximal effect. To be noted: C3RL4 RARE luciferase reporter, agonist, 6 h; activation: at 73.3 µM (top of the series). The procedure, abridged: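 Activation of retinol signaling was monitored via a RARE luciferase reporter in C3RL4 cells. After 6 hr compound treatment at 37 C, detection reagent was added for 30 min at room temperature before luminescence reading.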

Test [15] is described as follows: qHTS assay to identify small molecule antagonists of the estrogen related receptor (ERR) signaling pathway (AID 1224819). In short, it runs like this: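 qHTS in ERR cells, 2,000/well, 1536 format. Cpd (DMSO) added after 6 h settle, 18 h 37 C. One-Glo luminescence, 30 min RT.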
Test [16] in a line: qHTS assay to identify small molecule agonists of the estrogen related receptor (ERR) signaling pathway (AID 1224820). In short, it runs like this: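 ERR reporter cells (NTP line) plated 2,000/well, incubated 6 h at 37 C/5% CO2, then pinned with compounds in DMSO and held 18 h at 37 C. One-Glo added; luminescence read after 30 min at room temperature.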
The subject of test [17] is estrogen-related receptor alpha (ERRalpha) with PGC-1alpha coactivator, human. Kind of test: qHTS assay to identify small molecule antagonists of the estrogen related receptor signaling pathway with the pleiotropic PPARgamma coactivator (PGC) (AID 1224821; calls by dose curve). The procedure, abridged:
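Cells engineered for PGC/ERR signalling (line from NTP) were plated 6 h at 37 C/5% CO2, then exposed to DMSO-dissolved compound for 18 h at 37 C. Luciferase activity was read by One-Glo luminescence after 30 min at room temperature.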

Test [18] can be described thus: qHTS assay to identify small molecule antagonists of the estrogen related receptor signaling pathway with the pleiotropic PPARgamma coactivator (PGC) cell viability counter screen (AID 1224822;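 note: viability read after 17.5 h compound exposure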). The procedure, abridged: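 Compounds in DMSO, with positive and negative controls, were applied to PGC/ERR cells (2,000/well) and left 17.5 h at 37 C before CellTiter-Fluor detection.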

The nature of test [19]: qHTS assay to identify small molecule agonists of the estrogen related receptor signaling pathway with the pleiotropic PPARgamma coactivator (PGC) (AID 1224823). In short, it runs like this:
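PGC/ERR reporter cells were seeded, rested 6 h at 37 C/5% CO2, then exposed to compounds in DMSO by pin transfer for 18 h at 37 C. Luciferase activity was read as luminescence after One-Glo reagent and 30 min at room temperature.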

Retinoic acid receptor RXR-alpha (Homo sapiens), sequence (P19793 whole entry, looked up): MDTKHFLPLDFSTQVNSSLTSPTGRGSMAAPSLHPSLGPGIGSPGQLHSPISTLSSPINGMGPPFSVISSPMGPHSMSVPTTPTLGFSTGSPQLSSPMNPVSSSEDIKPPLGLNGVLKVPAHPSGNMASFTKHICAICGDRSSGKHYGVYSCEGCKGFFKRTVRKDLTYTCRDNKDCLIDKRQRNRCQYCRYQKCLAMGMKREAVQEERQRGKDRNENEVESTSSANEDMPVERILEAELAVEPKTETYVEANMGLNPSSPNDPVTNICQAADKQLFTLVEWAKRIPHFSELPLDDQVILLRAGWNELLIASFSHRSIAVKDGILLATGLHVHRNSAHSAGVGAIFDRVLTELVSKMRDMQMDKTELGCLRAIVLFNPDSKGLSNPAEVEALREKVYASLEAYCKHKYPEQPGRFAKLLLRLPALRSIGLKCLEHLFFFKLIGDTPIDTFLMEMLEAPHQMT

In the case of `CCCCCC[C@@H](O)C/C=C\CCCCCCCC(=O)O`, the Potency entry in [1], in test [2], in [3], in [4], in test [5] and in [6] was “inactive” throughout. Further, the Potency result in test [9] was “inactive”. Also, the Potency was 49 µM (active) in test [7] and 38.9 µM (active) in [8].

For the molecule `O=C(O)c1ccc(OCCCOc2ccc(C(=O)O)cc2)cc1`, the Potency result in [1], in [10], in [2], in test [3], in [4] and in test [5] was “inactive” throughout. Also, the Potency entry in [11], in test [7], in test [8] and in [9] was “inactive” throughout.

In the case of `COC(=O)c1nc(Cl)c(Cl)nc1N`, the Potency is 11.9 µM (active) in test [1]; 23.9 µM (active) in [10]; 15.1 µM (active) in [2]; 21.3 µM (active) in test [4]; 13.3 µM (active) in test [5]; 3.76 µM (active) in [12]. The Potency was 13.4 µM (active) in test [8] and 11.9 µM (active) in test [13]. Moreover, the Potency result in test [3] and in [6] was “inactive” throughout.

With `O=C1C(=O)c2ccccc2C(O)=C1C1CCC(c2ccc(Cl)cc2)CC1` (stereo unspecified), the Potency in test [10] was 5.35 µM (active); in [12], 7.5 µM (active). Besides, the Potency entry in test [2], in test [3], in test [4], in test [6], in [8] and in test [9] was “inactive” throughout.

In the case of `CCN(CC)CCNC(=O)COc1ccc(OC)cc1`, the Potency result in test [1], in test [10], in test [2], in test [3], in [4] and in test [5] was “inactive” each time. The Potency entry in test [6], in [11], in test [7], in [8], in [9] and in test [13] was “inactive” each time. Further, the Potency result in test [14] was “inactive”.

For `O=C(CCc1ccc(O)cc1)c1c(O)cc(O)cc1O`, the Potency result in test [1], in test [10], in test [2], in test [3], in test [4] and in test [5] was “inactive” in each case. Further, the Potency entry in [6], in test [11], in test [8], in test [9] and in [13] was “inactive” each time. Besides, the molecule was called inactive in test [15], in test [16], in [17], in test [18] and in [19].

In the case of `O=C1c2ccccc2C(=O)C1c1nc2ccccc2c(Br)c1O`, the Potency result in test [1], in test [2], in [3], in test [4], in test [5] and in [12] was “inactive” each time. Moreover, the Potency result in test [6], in [7], in test [8], in test [9] and in test [13] was “inactive” throughout. Moreover, the Potency in [14] was 24.3 µM (active).

Take `c1csc(SSc2cccs2)c1`: the Potency result in [1], in test [10], in [2], in test [3], in [4] and in [6] was “inactive” in each case. Besides, the Potency is 24.3 µM (active) in test [12], 38.9 µM (active) in test [8] and 9.69 µM (active) in test [13].

As to `C=C(C)C(=O)OCCOCCOC(=O)C(=C)C`, the Potency entry in test [1], in test [10], in test [2], in test [3], in test [4] and in [5] was “inactive” throughout. Moreover, the Potency entry in test [6], in test [11], in [8] and in [9] was “inactive” throughout.

Consider `O=C1c2ccccc2C(=O)C1(O)O`, for which the Potency entry in test [1], in test [10], in [2], in [3], in [6] and in test [7] was “inactive” in each case. In [13], the Potency result was “inactive”. Besides, the Potency in test [4] is 49.2 µM (active); in test [5], 61.4 µM (active).

For `CC1(C)[C@H](C(=O)O)N2C(=O)C[C@H]2S1(=O)=O`, the Potency entry in test [1], in test [2], in test [3], in test [4], in test [12] and in [6] was “inactive” throughout. Further, the Potency entry in test [8], in test [9], in test [13] and in test [14] was “inactive” throughout.
